From PubChem BioAssay AID628 (Vanderbilt High Throughput Screening Facility, 2007)
The whole screen tested about 64,000 compounds, of which about 2,200 (3.4%) were called active. For the sample, actives were picked, then their nearest neighbours and some compounds at random. Unmarked numbers belong to inactive results.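 Rule for the calls: active = calcium fluorescence response, raw or row-and-column corrected B-score, differing from the plate sample mean either way at a set confidence level, mostly lower; inactive = the rest.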

Each molecule was assayed against Muscarinic acetylcholine receptor M1 (Rattus norvegicus) (UniProt P08482) (assay: blocks the rat M1 muscarinic receptor response to acetylcholine (AID 628)). Details: CHO-M1 cells, Fluo-4 calcium, ACh EC80 antagonist mode; at 10 µM; stronger effect = lower value.
Chain of Muscarinic acetylcholine receptor M1 (Rattus norvegicus) (P08482 whole entry, looked up): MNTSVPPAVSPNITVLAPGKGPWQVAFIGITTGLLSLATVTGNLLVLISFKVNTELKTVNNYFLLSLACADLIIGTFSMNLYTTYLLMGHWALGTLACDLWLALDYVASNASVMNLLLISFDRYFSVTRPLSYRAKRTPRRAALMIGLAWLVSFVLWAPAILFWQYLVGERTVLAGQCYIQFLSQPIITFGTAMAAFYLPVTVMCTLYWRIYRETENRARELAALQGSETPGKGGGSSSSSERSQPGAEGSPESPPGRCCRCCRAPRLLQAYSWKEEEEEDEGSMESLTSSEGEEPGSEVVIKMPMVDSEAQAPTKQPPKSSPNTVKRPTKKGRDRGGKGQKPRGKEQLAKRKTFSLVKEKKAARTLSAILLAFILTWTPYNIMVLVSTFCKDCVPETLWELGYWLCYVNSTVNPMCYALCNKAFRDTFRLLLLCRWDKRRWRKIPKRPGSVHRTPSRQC
For COc1ccc(CN2CCN(c3ccccc3F)CC2)c(OC)c1, the B-score was -2.11 (active). In the case of c1ccc(C2NCc3ccccc3-n3cccc32)cc1 (stereo not given), the B-score is reported as -0.457. For CCC/C(=N\O)c1c[nH]c2ccccc12, the B-score was -0.0862. With COc1ccc(C(=O)CC2C(=O)N(C)C(=O)N(C)C2=O)cc1 the B-score was -0.22. With CCOC(=O)C1SC2(C(F)(F)C(F)F)CC1(O)c1c(c(OC)c3occc3c1OC)O2 (stereo not given) the B-score was -2.3 (active). With COc1ccccc1N=C1SCCCN1C the B-score was 0.926. CSC1=NP(=S)(SC)N(C)c2nc3n(c21)CCC3 (stereo not given) showed a B-score of -0.101. Work on CCOC(=O)CC1=C(C(=O)OCC)C2(C(=O)N1)C(C(=O)OC)=C(N)Oc1ccccc12 (stereo not given) yielded a B-score of 0.186. CCc1nc2ccccc2c(=O)n1-c1cccc(OC)c1 showed a B-score of -0.313. With CCOC(=O)c1c(C)c(C(=O)N2CCC3(CC2)OCCO3)c(C)n1CC the B-score was 0.059. For CC12CN3CC(C)(CN(C1)C3c1cccs1)C2 (stereo not given), the B-score was -0.259. Work on O=C1NC(=O)C(C/C=C/c2ccccc2)C(=O)N1 yielded a B-score of -0.333. For COc1ccccc1CN1CCN(C(=O)Cc2ccccc2)CC1, the B-score was 0.441. Cc1ccc(C)c(NC2=NCCCS2)c1 gave a B-score of -1.64. With CC[N+]1(C)CCCC(OC(=O)C(O)(c2ccccc2)c2ccccc2)C1 (stereo not given) the B-score was -11.4 (active). With Fc1ccc(N2CCN(Cc3ccc4c(c3)OCO4)CC2)cc1 the B-score was -2.36 (active). Work on Cc1nc2nc(C)c(CCC(=O)N3CCC4(CC3)OCCO4)c(C)n2n1 yielded a B-score of 0.0167. With CCN(CC)P(=O)(Oc1cccc(C)c1)N(CC)CC the B-score was 0.467. Molecule C[N+]12CN3CN(CN(C3)C1)C2 has a B-score of 0.464. With COc1ccc(C2NCc3ccc4c(c3-n3cccc32)OCO4)cc1OC (stereo not given) the B-score was -4.39 (active). In the case of CC(C)c1ccc(O)c(CN2CCN(c3ccccc3)CC2)c1, the B-score is reported as 0.336. For CC(=NCc1ccc2c(c1)OCO2)c1c(O)[nH]c(=O)[nH]c1=O, the B-score was 0.0855. O=c1c2ccccc2nc(-c2ccco2)n1-c1ccc(Br)cn1 showed a B-score of -0.192. CCOC(=O)c1c(N)n(Cc2ccccc2)c2nc3ccccc3nc12 gave a B-score of 0.91. In the case of CNP1(NC)=Nc2nn(-c3ccccc3)c(N)c2C(c2ccccc2)=N1, the B-score is reported as 0.00862.
